In PubChem BioAssay AID1012 (Sanford-Burnham Center for Chemical Genomics, 2008):
About 520 (0.26%) of roughly 200,000 compounds were called active. The sample holds actives, similar compounds and a random draw of the others, so the mix is not that of the screen. A number with no mark means an inactive call.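 Rule for the calls: active = tissue-nonspecific alkaline phosphatase inhibition above about 50% at 20 µM in the single-dose screen (limit read from the data); inactive = the rest.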

biological target: Alkaline phosphatase, tissue-nonspecific isozyme (Homo sapiens) (UniProt P05186); experiment: human TNAP enzyme inhibitors, primary screen, biochemical, luminescent, no phosphate acceptor, uHTS (AID 1012); settings: purified TNAP, CDP-star luminescence, 30 min; at 20 µM; hits give high values;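 note: 0% = DMSO negative control and 100% = EDTA positive control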
Sequence (P05186 whole entry, looked up): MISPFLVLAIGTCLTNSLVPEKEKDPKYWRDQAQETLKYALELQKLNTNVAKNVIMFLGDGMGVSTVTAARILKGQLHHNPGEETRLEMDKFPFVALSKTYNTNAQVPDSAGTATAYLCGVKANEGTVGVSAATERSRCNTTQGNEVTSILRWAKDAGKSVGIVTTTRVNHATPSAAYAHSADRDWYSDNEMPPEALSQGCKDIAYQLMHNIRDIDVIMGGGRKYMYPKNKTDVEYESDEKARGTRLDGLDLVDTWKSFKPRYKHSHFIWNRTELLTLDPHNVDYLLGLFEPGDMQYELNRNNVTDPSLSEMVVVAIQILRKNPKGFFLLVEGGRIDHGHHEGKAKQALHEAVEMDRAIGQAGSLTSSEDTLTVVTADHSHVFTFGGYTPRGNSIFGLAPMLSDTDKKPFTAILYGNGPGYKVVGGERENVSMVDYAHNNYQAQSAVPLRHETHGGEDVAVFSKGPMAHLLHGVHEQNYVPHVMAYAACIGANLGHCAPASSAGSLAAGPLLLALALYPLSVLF

| Compound | inhibition |
| --- | --- |
| O=C(CSc1nnc(C2CC2)n1Cc1ccccc1)Nc1cccnc1Cl | -1.5% |
| CCCCN(C)c1ccc([N+](=O)[O-])cc1 | 13.3% |
| CCOc1cc(N2CCOCC2)c(OCC)cc1NC(=O)c1ccc(C)s1 | -8.9% |
| Cc1ccccc1C(=O)Nc1ccc(N2CCCCCC2)cc1 | -10.8% |
| CCN1CCN(c2ccc(NC(=O)c3cnccn3)cc2)CC1 | -10.4% |
| COc1cccc(N(C(=O)C2COc3ccccc3O2)C(C(=O)NC2CCCCC2)c2ccc(O)cc2)c1 (configuration not stated) | 0.9% |
| Cc1cccc(NC(=S)NCCc2ccc(F)cc2)c1C | -8.2% |
| COc1ccc(NC(=O)c2cc3nc(-c4ccccc4)cc(C)n3n2)cc1OC | -14.7% |
| COc1ccc(-n2c(SC)nc(O)cc2=O)cc1 | -11.9% |
| O=C(O)CCn1c(SCc2cc(=O)n3ccccc3n2)nc2ccsc2c1=O | -2.2% |
| C=CCn1c(CCNC(=O)c2cccs2)n[nH]c1=S | -3.9% |
| COc1cc(N/C=C2\CC(=O)NC(C)=C2C#N)cc(OC)c1OC | -1.1% |
| CC(C)Cc1nn2c(=O)cc(O)nc2s1 | -13.8% |
| CN(C)C=NC(=O)c1cccn1-c1ncc(C(F)(F)F)cc1Cl | -14% |
| CC(=O)c1cnc(-c2ccccc2)s1 | -4% |
| CCOC(=O)NC(=O)C(=CNc1cccc(OC)c1)C(=O)NC(=O)OCC | -10.1% |

| Compound | inhibition |
| --- | --- |
| O=C(CSC1=Nc2ccccc2C2=NC(CC(=O)NCc3ccco3)C(=O)N12)NCc1ccco1 (configuration not stated) | -27.8% |
| O=C(NCCc1ccccc1)C1CCC(Cn2c(=O)c3ccccc3n(Cc3cccnc3)c2=O)CC1 (configuration not stated) | -0.3% |
| CN(CCc1cn[nH]c1)C(=O)CC1C(=O)NCCN1Cc1cccc(Oc2ccccc2)c1 (configuration not stated) | -9.2% |
| N#C/C=C(/c1ccc(F)cc1)N1CCOCC1 | -8.3% |
| COc1ccc(N2CCN(c3ccc([N+](=O)[O-])nc3)CC2)cc1 | -7.2% |
| NS(=O)(=O)c1ccc(NC(=S)NC(=O)c2cccnc2)cc1 | -3.6% |
| Cn1cnnc1Sc1ccc(S(C)(=O)=O)cc1[N+](=O)[O-] | -1.9% |
| COc1cccc(NC(=O)CS(=O)(=O)c2cn(CC(=O)N3CCOCC3)c3ccccc23)c1 | -14.3% |
| Clc1ccc(-c2cc(C3CCNCC3)[nH]n2)c(Cl)c1 | 80.1% (active) |
| Cc1ccc(S(=O)(=O)N2CCN(C(=O)c3cccs3)CC2)cc1 | -7.6% |
| CN(C)C(=O)c1nc2ccc(Cl)cn2c1CN1CCN(c2ncccn2)CC1 | -12.2% |
| O=C(O)C1C2C=CC(O2)C1C(=O)NCCc1cccc(Cl)c1 (configuration not stated) | -9.5% |
| O=C(Nc1ccc(N2CCOCC2)cc1)c1ccc(-c2ccccc2[N+](=O)[O-])o1 | 8.7% |
| Cc1cc(=O)oc(C)c1C(=O)NCCN(C)Cc1ccccc1 | -6.1% |
| Cc1ccc(C(=O)NC(=S)Nc2ccc3[nH]c(=O)[nH]c3c2)cc1C | -9.4% |
| COCC(=O)Nc1cc(C(=O)OC)cc(C(=O)OC)c1 | -4.5% |
